Compound activity: PubChem BioAssay, National Center for Advancing Translational Sciences (NCATS)
The full list was thinned out, with hits kept by preference.
BLM helicase inh: Bloom syndrome helicase (human) inhibition; actives 0.2% (n = 350,000); recombinant BLM DNA unwinding, fluorescence dequenching; P54132; Potency, µM (doses to about 56.1 µM), for inactives: top-dose activity change, negative = inhibition, usual class: inhibitors; AID 2528;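 note: plate controls were vehicle for no effect and no enzyme for full effect; nearly all actives have a fitted effect of over 35% in size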
GoLoco inh red: blocks human Gai1 binding to RGS12 GoLoco peptide, red readout; Gai1:RGS12 GoLoco peptide FP, rhodamine, 10 min; Potency, µM (doses to about 61.6 µM), for the others: at the highest dose activity, negative = inhibition, most hits filed as inhibitors; actives 0.44% (n = 230,000); active = well fitted inhibition curve with a large enough effect, not every such curve was filed as active; inactive = no such curve, though single readings can be large or run the other way; note: nearly all actives have a fitted effect of over 30% in size
L3MBTL1 block: L3MBTL1 (human) inhibition; AlphaScreen L3MBTL1–H3K9me1 peptide binding; Q9Y468; actives 0.66% (n = 230,000); AID 485360; Potency, µM (top dose mostly 57.1 µM), without a hit: at the highest dose activity, negative = inhibition, usual class: inhibitors; note: nearly all actives have a fitted effect of over 60% in size
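Displacement of a biotinylated histone H3(1-15) peptide monomethylated at Lys9 (75 nM) from L3MBTL1 (50 nM) was measured by AlphaScreen after a 30 min room-temperature compound incubation; cefsulodin titration served as intraplate control.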
RECQ1 inh: inhibitors of human RECQ1 DNA helicase | AID 2549 | actives 0.54% (n = 240,000) | RECQ1 DNA unwinding, red fluorescence kinetic read | P46063 | Potency, µM (doses to about 57.3 µM), inactives show at the top dose activity, negative = inhibition, most hits filed as inhibitors;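 note: plate controls were vehicle for no effect and no enzyme for full effect; nearly all actives have a fitted effect of over 30% in size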
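50 nM RECQ1T1 preincubated 15 min with compound in Tris pH 8.0 buffer with MgCl2, DTT, Tween-20 and 2.5 ug/ml poly(dI-dC); started with 200 nM TAMRA/BHQ-2 forked duplex and 2 mM ATP. Unwinding read as fluorescence (525/598 nm), two reads 2 h apart.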
JMJD2E inh: inhibitors of human JMJD2E histone demethylase | actives 1.6% (n = 230,000) | AID 2147 | B2RXH2 | Potency, µM (titrated, usually from 57.1 µM), for the others: at the highest dose activity change, negative = inhibition, most hits filed as inhibitors | JMJD2E catalytic domain, FDH-coupled NADH fluorescence (FDH is formaldehyde dehydrogenase);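 note: 0% = wells with enzyme and -100% = buffer wells without enzyme; nearly all actives have a fitted effect of over 50% in size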
Target sequence (B2RXH2 1-337 limits assumed): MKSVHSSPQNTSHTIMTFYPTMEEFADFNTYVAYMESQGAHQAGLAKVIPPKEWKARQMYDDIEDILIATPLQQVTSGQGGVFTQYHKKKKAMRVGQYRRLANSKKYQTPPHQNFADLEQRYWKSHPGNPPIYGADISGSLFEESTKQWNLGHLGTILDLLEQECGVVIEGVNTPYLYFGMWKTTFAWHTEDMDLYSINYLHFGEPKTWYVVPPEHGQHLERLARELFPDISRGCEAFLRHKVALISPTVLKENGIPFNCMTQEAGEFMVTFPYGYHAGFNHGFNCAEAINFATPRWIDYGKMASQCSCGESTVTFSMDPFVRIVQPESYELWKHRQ
APEX1 inh: APE1 (human) endonuclease inhibition. P27695. recombinant APE1, TAMRA/BHQ-2 abasic DNA cleavage fluorescence. Potency, µM (highest dose often 65.8 µM), for inactives: at the highest dose activity change, negative = inhibition, actives largely listed as inhibitors. actives 0.35% (n = 350,000). AID 2517;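 note: plate controls were vehicle for no effect and reference inhibitor for full effect; nearly all actives have a fitted effect of over 55% in size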
Target sequence (P27695 whole entry, looked up): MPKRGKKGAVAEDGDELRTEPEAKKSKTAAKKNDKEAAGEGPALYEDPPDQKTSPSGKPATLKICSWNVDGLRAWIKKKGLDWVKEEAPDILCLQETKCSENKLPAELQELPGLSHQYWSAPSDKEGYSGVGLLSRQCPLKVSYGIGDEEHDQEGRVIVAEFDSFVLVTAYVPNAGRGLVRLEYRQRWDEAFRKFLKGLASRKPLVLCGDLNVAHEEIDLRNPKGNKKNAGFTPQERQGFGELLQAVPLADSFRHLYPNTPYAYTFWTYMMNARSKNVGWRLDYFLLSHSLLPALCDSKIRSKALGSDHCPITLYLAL
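Substrate: short duplex with […] THF abasic site, 5'-TAMRA and 3'-BHQ-2, 50 nM final. APE1 at 0.75 nM, preincubated 15 min RT with compound. Fluorescence increase from first to third read measured activity.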
The depositor's hits bear a star; i = inactive; ? = inconclusive; . = no result shown; ! = not confirmed by another sample; [ ] = remark or other dose. Unless noted, calls come from the whole dose curve; as a rule, active = well fitted curve in the direction sought with a large enough effect; inconclusive = small, poorly fitted or top-dose-only effect, or another doubt; inactive = no such curve, though single readings can be large; an effect the other way counts as inactive or inconclusive. Unless noted, % is set by controls: 0 for no effect and ±100 for the full control effect; potency is the fitted concentration of half-maximal effect.

SMILES	BLM helicase inh	GoLoco inh red	L3MBTL1 block	RECQ1 inh	JMJD2E inh	APEX1 inh
COc1cc2nc(N3CCN(C(=O)C4CCCO4)CC3)nc(N)c2cc1OC (stereo not drawn)	-2.8%	3.1%	5.2%	14.4%	28.2µM*	-4.1%
CCCCc1nc2c(c3c1C[C@H](C)OC3)CN(C(=O)c1cccnc1)CC2	-0.5%[12.4 µM]	-2.0%[14.2 µM]	.	i[11.5 µM]	8.2%[11.4 µM]	-0.3%[12.4 µM]
O=C(COC(=O)c1ccc([N+](=O)[O-])s1)Nc1ncc(C(F)(F)F)cc1Cl	-3.5%	54.2%	?	9.1%	20µM*	?
COc1ccc(-c2noc(-c3nnn(-c4ccc(C)cc4C)c3C)n2)cc1	-5.2%	.	.	.	.	.
CC(=O)c1ccc(C2C=CC(Oc3ccc(-c4ccccc4)cc3)C(CO)O2)cc1 (stereo not drawn)	-0.4%[12.4 µM]	.	.	i[11.5 µM]	.	24.3%[12.4 µM]
CCOC(=O)/C(=C/c1ccc(OC(=O)c2ccccc2)cc1)C(C)=O	-12.4%	-5.8%	-5.8%	6.0%	7.94µM*	-1.5%
Clc1ccc(/C(Cc2nc3ccccc3[nH]2)=N\Nc2ccccc2)cc1	1.0%	-30.3%	?	-14.9%	22.4µM*	-1.3%
CCCCCCCC/C=C\CCCCCCCC(N)=O	-12.4%	22.4µM*!	.	13.4%	4.0%	1.1%
Cc1ccc(-n2sc3ccccc3c2=O)cc1S(=O)(=O)N1CCCCC1	-0.8%	28.2µM*	-15.7%	-11.9%	11.2µM*	-10.2%
CNCc1ccccc1Sc1cc(O)ccc1O	-3.2%	4.47µM*	-13.3%	?	?	-6.1%
CCCCn1c(NC(=S)Nc2ccccc2)nc2ccccc21	-6.9%	6.3%	17.8µM*	-1.7%	-12.8%	6.3%
COc1cc(C2Nc3cccc4cccc(c34)N2)cc(OC)c1O	-12.5%	-17.6%	22.4µM*	-19.0%	7.0%	0.9%
O=C(CNC(=O)c1ccccc1)N/N=C/c1cc(Br)ccc1O	-3.0%	10.8%	-4.5%	11.6%	28.2µM*	1.0%
O=C(O)c1cccc(S(=O)(=O)Nc2ccc([N+](=O)[O-])cc2O)c1	-1.6%	1.5%	0.3%	-11.7%	?	-2.7%
Oc1cc(NCCN2CCOCC2)cc2cccnc12	.	.	?	.	.	7.5%
COc1ccc2c(c1)O[C@H](c1ccc3c(c1)OCO3)[C@@H](OC(=O)NS(=O)(=O)c1ccc(C)cc1)C2=O	-4.0%	-0.3%	.	-4.8%	1.3%	-1.8%
CCOC(=O)Cc1csc(NC(=O)NC2(C(F)(F)F)Oc3cc(Cl)c(Cl)cc3O2)n1	3.9%	6.2%	.	0.4%	28.2µM*	11.6%
C=CCN(C)CCCCCCOc1ccc(C(=O)c2ccc(Br)cc2)c(F)c1	-1.1%	.	.	-8.7%	.	0.9%
Cc1cc(C(=O)COC(=O)c2cc(O)c3ccccc3c2O)c(C)n1CC1CCCO1 (stereo not drawn)	-17.7%	-7.9%	?	-6.5%	28.2µM*	-7.7%
Cc1cc(C)cc(N=Cc2ccc([N+](=O)[O-])s2)c1	-3.7%	2.4%	8.91µM*	0.0%	?	9.1%
COc1ccc(CCNC(=O)c2cnn(-c3ccc(F)cc3)c2C2CCN(C(=O)OC(C)(C)C)CC2)cc1OC	-9.8%	.	.	.	.	.
COC(=O)N[C@@H](CCc1ccccc1)/C(C(=O)OC)=C(\C)NCc1ccccc1	2.2%	6.1%	.	-9.4%	-2.6%	-1.9%
Cc1ccccc1NC(=O)Cn1c(=O)n(Cc2ccccc2)c(=O)c2sc3ccccc3c21	-7.1%	.	.	.	.	.
O=C(CCC(=O)Nc1ccc(F)cc1)N/N=C/c1cc([N+](=O)[O-])ccc1O	-0.9%	14.1%	11.8%	-11.4%	7.08µM*	7.9%
COc1ccccc1CNC(=O)COCc1cc(-c2cccs2)on1	-0.2%	.	.	.	.	.
SMILES	BLM helicase inh	GoLoco inh red	L3MBTL1 block	RECQ1 inh	JMJD2E inh	APEX1 inh
Cn1cc(-c2nc3cnc(N4CCNCC4)nc3n(C3CC3)c2=O)c2ccccc21	1.4%	-5.9%	.	-6.8%	.	?
CC(=O)Nc1ccc(NC(=O)CN2C(=O)CN(C)C(=O)c3ccccc32)cc1	-0.8%	.	.	.	.	.
CC(C)=CCC/C(C)=C/CC/C(C)=C/CSCC(=O)O	0.7%	7.6%	.	2.4%	-5.5%	21.1%
CN(C)c1ccc(NC2=C(Cl)C(=O)c3ccccc3C2=O)cc1	-18.7%	-32.1%	15.8µM*	i	6.8%	-2.6%
O=[N+]([O-])c1ccc(Nc2nc(NC3CCCCC3)nc(N3CCCC3)n2)cc1	28.2µM*	4.2%	.	-8.2%	-1.2%	0.0%
COc1cc(NC(=O)Nc2ccc3c(c2)OCO3)cc(OC)c1OC	-1.0%	3.4%	.	-3.6%	3.7%	-1.4%
C[n+]1cccc2ccc3c(c21)OC(N)=C(C#N)C3c1ccccc1 (stereo not drawn)	1.0%	-20.0%	.	-0.4%	15.8µM*	1.7%
COc1ccc(C2=NN(c3nc(-c4ccccc4)c(CC(=O)O)s3)C(c3ccco3)C2)cc1 (stereo not drawn)	-28.9%	102.2%	31.6µM*	-17.1%	?	-5.3%
C[N+](C)(C)CCCCCC(=O)/C=N/O	2.6%	2.51µM*	3.8%	-0.5%	-22.1%	-1.4%
N#Cc1cccc(NC(=O)CSc2ccc3c4c(cccc24)C(=O)c2ccccc2-3)c1	0.8%	11.2µM*	.	-6.3%	8.4%	-0.4%
COc1cc(NC(=O)CSc2nnc3c(C)cc4cc(C)cc(C)c4n23)c(C(=O)O)cc1OC	0.5%	-2.5%	8.2%	i	-11.4%	10.5%
COc1ccc(-c2nn(-c3ccccc3)cc2/C=C2/SC(=S)N(CCC(=O)O)C2=O)cc1	-2.2%	.	.	.	.	16.8µM*
NC(=O)C1CCN(c2nc(-c3cccc4sc5ccccc5c34)cs2)CC1	.	.	.	.	.	-3.2%
COc1ccc(-n2c(NC(=O)c3ccco3)c(C#N)c3nc4ccccc4nc32)cc1	31.6µM*	43.9%	10.2%	17.1%	3.1%	2.4%
COc1ccc(-c2ccc(/C=N/NC(=O)c3cccnc3)o2)c([N+](=O)[O-])c1	-14.2%	33.4%	3.8%	3.98µM*	5.4%	?
Cc1ccc(/C=C/c2nc3sc(C(=O)O)c(C)c3c(=O)[nH]2)cc1[N+](=O)[O-]	-9.4%	.	.	.	.	8.44µM*
Cc1cc(-c2csc(NCc3ccccc3)n2)c(C)n1C	-8.7%	85.5%	-12.7%	i	28.2µM*	-5.7%
